Assay outcomes: PubChem, National Center for Advancing Translational Sciences (NCATS)
hNpr1 antagonist – antagonists of human natriuretic peptide receptor Npr1; HEK293 hNpr1 GloSensor cGMP, ANP-stimulated luminescence; actives 1.6% (n = 76,000); P16066; Potency, µM (titrated, usually from 46.3 µM), without a hit: at the highest dose activity change, negative = inhibition, hits mostly inhibitors; calls by dose curve; further: nearly all actives have a fitted effect of over 60% in size
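Compound pre-incubated 30 min at room temperature on GloSensor-loaded HEK293 cells stably carrying hNpr1 and the pGS-40F cGMP biosensor. Stimulation uses hNppA at 0.1 nM final; luminescence is taken at baseline and 20 min post-agonist.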
HEK293 tox – HEK 293 cell cytotoxicity | HEK 293 viability, ATP luminescence (CellTiter-Glo), 48-72 h | Potency, µM (top dose mostly 115 µM), inactives show at the top dose activity change, negative = cytotoxicity, hits mostly inhibitors | actives 6.6% (n = 94,000) | AID 1345083; further: nearly all actives have a fitted effect of over 60% in size
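250 HEK 293 cells/well; compound by pintool; incubated 48 or 72 hr at 37 degree Celsius; CellTiter-Glo added, 10 min RT, luminescence imaged.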
3T3 cytotox – kills NIH 3T3 cells; NIH 3T3 viability, CellTiter-Glo ATP luminescence, 48-72 h; Potency, µM (top dose mostly 96.7 µM), inactives show top-dose activity change, negative = cytotoxicity, actives largely listed as inhibitors; actives 4.3% (n = 94,000); AID 1345082; further: nearly all actives have a fitted effect of over 55% in size
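Cytotoxicity was measured by CellTiter-Glo ATP luminescence after 48 or 72 h compound exposure at 37 °C. Mouse NIH 3T3 fibroblasts were seeded at 400 cells/well and dosed by 23 nL pin transfer.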
FLuc inh – Photinus pyralis luciferase inhibition | P08659 | purified P. pyralis luciferase, luminescence, biochemical | Potency, µM (doses to about 115 µM), hits mostly inhibitors | actives 2.5% (n = 76,000); further: nearly all actives have a fitted effect of over 65% in size
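FLuc 10nM, D-luciferin 10uM, ATP 10uM, Mg acetate 10mM, Tris acetate pH 7.5, Tween/BSA; cpd qHTS; enzyme added last; CCD luminescence.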
GPT2 inh – inhibitors of human GPT2 alanine aminotransferase; Q8TD30; Recombinant GPT2, coupled pyruvate oxidase/HRP Amplex Red fluorescence; Potency, µM (highest dose often 57.7 µM), for inactives: top-dose activity change, negative = inhibition, most hits filed as inhibitors; actives 0.25% (n = 100,000); AID 1671188; further: nearly all actives have a fitted effect of over 60% in size
Target sequence (Q8TD30 whole entry, looked up): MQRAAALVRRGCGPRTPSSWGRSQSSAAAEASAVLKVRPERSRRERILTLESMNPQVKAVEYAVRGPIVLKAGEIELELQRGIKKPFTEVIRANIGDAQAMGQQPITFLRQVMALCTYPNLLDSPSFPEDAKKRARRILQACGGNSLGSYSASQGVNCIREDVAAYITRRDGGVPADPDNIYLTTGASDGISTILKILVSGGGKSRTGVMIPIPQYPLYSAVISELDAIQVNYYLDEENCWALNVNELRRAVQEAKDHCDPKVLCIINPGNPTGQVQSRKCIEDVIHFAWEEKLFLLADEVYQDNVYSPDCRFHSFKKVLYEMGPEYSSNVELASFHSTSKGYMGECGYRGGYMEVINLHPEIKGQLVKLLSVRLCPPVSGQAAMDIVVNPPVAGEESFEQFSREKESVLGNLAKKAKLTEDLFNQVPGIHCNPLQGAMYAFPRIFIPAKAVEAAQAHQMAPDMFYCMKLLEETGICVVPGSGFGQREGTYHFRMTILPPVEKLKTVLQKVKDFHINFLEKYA
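GPT2 10ng/uL, a-KG 250uM, L-Ala 2mM, HEPES pH7.5 + 0.0001% Tween; 30 min RT. Then Amplex mix (PO/HRP/ThPP), 30 min RT dark, fluorescence. AOA 50uM used as positive control.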
An asterisk follows results filed as active; i = inactive; ? = inconclusive; / = not tested or not shown; [ ] = another dose, or the depositor's remark. Most compounds without a hit are left out; they make up all but 10% or so of the library. Unless noted, the call rests on the fitted dose curve; in most records, active means well fitted curve in the direction sought with a large enough effect; inconclusive means small, poorly fitted or top-dose-only effect, or another doubt; inactive means no such curve, though single readings can be large; an effect the other way counts as inactive or inconclusive. On the % scale 0 is the no-effect control and ±100 the full control effect; potency means the concentration at half of the fitted maximal effect.

SMILES	hNpr1 antagonist	HEK293 tox	3T3 cytotox	FLuc inh	GPT2 inh
Cc1ccc(C(=O)NC2CCN(Cc3cccc(-c4ccc(F)c(F)c4)c3)CC2)cc1	/	?	35µM*	/	i
O=C(Cc1ccc(N(Cc2cccc(F)c2)C(=O)c2ccco2)cc1)Nc1ccccc1	0%	45µM*	35µM*	i	i
C[S+](=O)([O-])N1Cc2ccccc2CC2(CCCCN2CC2CCNCC2)C1 (stereo not drawn)	/	-28%	-8%	/	0%
Cn1cc(-c2ccc3c(n2)CN(Cc2ccc(C(F)(F)F)cc2)C(=O)CO3)cn1	-16%[70.6 µM]	?	32µM*	i	-27%[88.5 µM]
CN1CCCCCCN(Cc2cn(C)c3ccccc23)[C@H]2CCC[C@H]2C1=O	-11%	?	?	i	i
O=C(c1ccccc1F)N1CCCC(C(=O)N2CCC(N3CCCC3=O)CC2)C1 (stereo not drawn)	/	i	-10%	/	i
Cc1cn2nc(C(=O)Nc3ccc4c(c3)OCCO4)cc2c(N2CCSCC2)n1	-27%	?	-15%	11µM*	-4%
Cc1ccc(CNC(=O)c2ccc3c(c2)CN(C2CCC2)CCO3)cc1	-1%	-18%	-16%	i	-3%
C[C@@H](NC(=O)N1CCOC[C@H]1c1ncc(-c2ccc(Cl)cc2)[nH]1)c1ccccc1	-20%[70.6 µM]	?	100µM*	i	-1%[88.5 µM]
Cc1ccc(CN2CCn3c(nn(-c4ccncc4)c3=O)C2)cc1	20µM*	?	?	i	3%[88.5 µM]
Fc1ccc(Nc2cc3c(cn2)CN(Cc2ccncc2)CCN3)cc1Cl	18µM*	32µM*	20µM*	?	1%[88.5 µM]
CC(C)CC(=O)Nc1ccc2c(c1)CCC(=O)N2CC(C)C	2%	?	-22%	i	-21%
CC(=O)N1CCc2[nH]cnc2C12CCN(C(=O)CCn1nnnc1C)CC2	-1%	-2%	i	i	5%
CN(CCc1ccccn1)[C@@H]1[C@H](O)[C@H](CO)O[C@@H]1CN(Cc1ccc(F)cc1)Cc1ccc(F)cc1	-23%	35µM*	50µM*	i	4%
O=C(O)CCn1ncc2cc(OC3CCN(C(=O)Oc4ccccc4)CC3)ccc21	2%[70.6 µM]	-19%[172 µM]	?	i	-15%[88.5 µM]
CN(Cc1ccc2nonc2c1)C(=O)C1CCN(C(=O)C2CCCC2)CC1	0%	?	40µM*	i	i
CCOC(=O)C(C)N1CCOc2c(O)cc(-c3cccc(Cl)c3)cc2C1 (stereo not drawn)	?	45µM*	?	i	2%[11.5 µM]
O=C1Nc2ccc(-c3ccc4c(c3)OCO4)cc2C(=O)N2CCN(C(=O)c3cccs3)C[C@@H]12	6%	32µM*	35µM*	i	1%
Cc1ccc(C(=O)N2CCC[C@H](n3c(=O)n(Cc4ccccc4)c4cccnc43)C2)cn1	6%	?	-28%	i	-6%
COC(=O)[C@@H]1Cc2c([nH]c3ccccc23)[C@H]2C[C@@H](NCc3cccnc3)C[C@@H](c3ccc(F)c(F)c3)N21	-2%	25µM*	?	i	0%
O=c1c2nc(Nc3cccc(F)c3)ccc2ncn1Cc1ccccc1	-19%[70.6 µM]	79µM*	?	?	-2%[88.5 µM]
N#Cc1cccc(NC(=O)O[C@@H]2CO[C@H]3[C@@H]2OC[C@@H]3n2nnnc2-c2ccc(-c3ccccc3)cc2)c1	-14%	-25%	?	i	4%
C#CCNC(=O)c1ccc2nnc(-c3ccc(C(F)(F)F)cc3)n2c1	/	-3%	-24%	/	-3%
O=C(c1cccc(Cl)c1)N1CC(CNc2cccnc2)C2(C1)CN(c1ccccc1)C2 (stereo not drawn)	-3%[70.6 µM]	?	?	i	-9%[88.5 µM]
O=C(NCc1ccccc1Cl)c1ccc2nnc(C3CCCC3)n2c1	/	?	35µM*	/	i
SMILES	hNpr1 antagonist	HEK293 tox	3T3 cytotox	FLuc inh	GPT2 inh
COc1ccc(-c2cc(N3CCN(C(=O)c4ccc(F)cc4F)CC3)n[nH]2)cc1	0%	?	?	i	i
O=C(c1ccccc1)N1CCC(C(=O)N2CCC(N3CCOC3=O)CC2)CC1	/	2%	-8%	/	i
CCC(C)(C)c1ccc2c(C(=O)N3C[C@H](N)C[C@H]3C(=O)NC)csc2c1	2%	?	?	i	i
NC(=O)N1CCCC(C(=O)NCCc2noc(-c3ccccc3)n2)C1 (stereo not drawn)	2%	5%	i	i	-6%
O=C(NC1CCCCCCC1)c1ccc(Cn2ccn3nc4c(c3c2=O)CCCC4)cc1	-18%	32µM*	?	i	-8%
COCCNc1ccc2nnc(-c3ccc(C)cn3)n2n1	3%[70.6 µM]	-4%[230 µM]	112µM*	i	3%[88.5 µM]
CC(C)CN[C@H]1[C@H](O)[C@@H](N2CCC(Cc3ccccc3)CC2)[C@@H]2OC[C@H]1O2	3%[70.6 µM]	?	?	i	i
O=C(NCC(F)(F)F)c1cn2cc(-c3cccc(C(F)(F)F)c3)sc2n1	/	?	?	/	i
CC1=C[C@@H](CNC(=O)c2ccccc2)[C@H](C(C)C)C[C@H]1Cc1nnc(-c2cncn2C)o1	-15%[70.6 µM]	79µM*	100µM*	i	-7%[88.5 µM]
Fc1ccc(CN2CCNc3cc(Nc4ccccc4)ncc3C2)cc1F	-17%[70.6 µM]	22µM*	40µM*	i	2%[88.5 µM]
CN(CCC(C)(C)O)C(=O)c1cc2c(C(F)(F)F)nn(C)c2s1	4%	-20%	-4%	i	-27%
CNC(=O)[C@@H]1C[C@H](Oc2cccnc2)CN1S(=O)(=O)c1ccc2c(c1)CCC2	-3%	-2%	-12%	i	0%
O=C1NC2(CCCN(Cc3cncs3)C2)COc2ccccc21 (stereo not drawn)	-6%	28µM*	22µM*	i	-8%
CC(=O)Nc1cccc(C(=O)N2CC[C@@H](c3sccc3C)[C@H](O)C2)c1	2%	-6%	i	i	i
CCN1CCN(CCNC(=O)c2cc(-c3ccc(Cl)cc3)cn2C)CC1	-1%	25µM*	?	i	i
CN1CCc2nc(N3CCN(CC4CCCCC4)CC3)sc2C1	0%	?	?	i	2%
Cn1ccnc1CNC(=O)CC(c1cccc(O)c1)c1ccccc1Cl (stereo not drawn)	0%	1%	i	i	0%
CCN1c2cc(C(=O)Nc3ccccc3)ccc2C(=O)N2CCCCC21 (stereo not drawn)	0%	?	?	?	1%
Cc1ccc(CNC[C@H]2O[C@H](Cc3cc(-c4ccc(F)cc4)on3)CC[C@@H]2O)cc1	-23%[70.6 µM]	40µM*	32µM*	i	0%[88.5 µM]
Cc1cn2nc(C(=O)NC3CCCCCC3)cc2c(N2CCSCC2)n1	-2%	45µM*	?	i	i
